# Measured values as given in paper PMC7862700, “An all-to-all approach to the identification of sequence-specific readers for epigenetic DNA modifications on cytosine”.
# Legend:
# Assay in all cases: DAPPL (digital affinity profiling via proximity ligation, sequencing); 10 mM Tris-HCl pH 7.5, 50 mM NaCl, 1 mM DTT, 4% glycerol, room temperature, 30 min; GST-TFs on glutathione beads, 16-mer random dsDNA library, 0.1% formaldehyde crosslink after washing; high values mean tight binding
# Conditions in all cases: protein: recombinant; tags: N-terminal GST; dsDNA, one strand shown
# [1] = molecular target: T1, GABPA (Homo sapiens, UniProt Q06546 1-454)
# T1 sequence: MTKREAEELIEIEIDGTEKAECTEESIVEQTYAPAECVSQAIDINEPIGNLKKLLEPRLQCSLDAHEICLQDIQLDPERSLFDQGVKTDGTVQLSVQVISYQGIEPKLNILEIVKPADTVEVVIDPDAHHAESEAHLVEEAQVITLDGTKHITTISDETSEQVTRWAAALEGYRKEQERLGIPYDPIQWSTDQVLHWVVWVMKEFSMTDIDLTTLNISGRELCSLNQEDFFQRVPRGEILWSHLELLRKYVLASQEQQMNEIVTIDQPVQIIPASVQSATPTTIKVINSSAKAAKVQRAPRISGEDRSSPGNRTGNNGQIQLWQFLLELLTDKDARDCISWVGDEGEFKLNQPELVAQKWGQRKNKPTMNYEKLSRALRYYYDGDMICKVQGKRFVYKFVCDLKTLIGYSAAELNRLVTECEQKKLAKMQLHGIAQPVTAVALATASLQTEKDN
# Summary of the method: (§1)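 After expression in yeast as GST fusions, human transcription factors were bound to glutathione beads, DNA-barcoded and mixed with a tag-only sample. The pools were incubated with 200 nmole of a 16-mer random double-stranded DNA library in Tris/NaCl/DTT/glycerol buffer (30 min, room temperature), washed and crosslinked with 0.1% formaldehyde. Proximity ligation with BsaI/T4 ligase ran for 1 h at 37 °C, before PCR amplification and sequencing on an Illumina NextSeq500. Binding signal is a hexamer's read frequency for a factor divided by its frequency for the tag-only sample.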
# [2] = molecular target: ELF1 (Homo sapiens, UniProt P32519 1-619)
# Chain of ELF1 (P32519 whole entry): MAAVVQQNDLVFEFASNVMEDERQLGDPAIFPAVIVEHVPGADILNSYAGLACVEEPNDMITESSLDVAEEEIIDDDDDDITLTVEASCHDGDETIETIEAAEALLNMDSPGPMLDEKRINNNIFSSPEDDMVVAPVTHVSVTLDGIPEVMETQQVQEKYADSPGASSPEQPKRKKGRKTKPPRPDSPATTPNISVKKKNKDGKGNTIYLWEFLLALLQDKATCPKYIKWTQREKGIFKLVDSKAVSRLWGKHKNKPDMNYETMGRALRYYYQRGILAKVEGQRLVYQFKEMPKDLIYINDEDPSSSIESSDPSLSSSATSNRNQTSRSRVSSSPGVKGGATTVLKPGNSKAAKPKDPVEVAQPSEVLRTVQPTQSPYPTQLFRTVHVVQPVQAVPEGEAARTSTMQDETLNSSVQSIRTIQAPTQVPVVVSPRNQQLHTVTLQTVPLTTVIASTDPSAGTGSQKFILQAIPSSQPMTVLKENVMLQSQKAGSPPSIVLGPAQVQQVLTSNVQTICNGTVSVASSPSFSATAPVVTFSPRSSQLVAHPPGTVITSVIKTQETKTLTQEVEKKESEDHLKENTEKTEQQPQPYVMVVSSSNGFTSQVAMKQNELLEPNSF
# Summary of the method: as §1
# [3] = molecular target: T2, ELK3 (Homo sapiens, UniProt P41970 1-407)
# T2 sequence: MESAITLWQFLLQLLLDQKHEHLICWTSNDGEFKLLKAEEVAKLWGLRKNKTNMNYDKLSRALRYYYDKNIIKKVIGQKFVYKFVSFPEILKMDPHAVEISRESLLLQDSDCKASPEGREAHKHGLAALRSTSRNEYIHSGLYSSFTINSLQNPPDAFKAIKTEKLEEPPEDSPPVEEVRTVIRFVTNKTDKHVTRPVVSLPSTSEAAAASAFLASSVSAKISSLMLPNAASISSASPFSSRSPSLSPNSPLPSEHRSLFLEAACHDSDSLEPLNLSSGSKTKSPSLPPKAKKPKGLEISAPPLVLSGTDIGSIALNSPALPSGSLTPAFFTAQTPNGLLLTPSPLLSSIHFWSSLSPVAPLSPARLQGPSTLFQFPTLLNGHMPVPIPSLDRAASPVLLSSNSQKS
# Summary of the method: as §1
# [4] = molecular target: T3, FEV (Homo sapiens, UniProt Q99581 1-238)
# T3 sequence: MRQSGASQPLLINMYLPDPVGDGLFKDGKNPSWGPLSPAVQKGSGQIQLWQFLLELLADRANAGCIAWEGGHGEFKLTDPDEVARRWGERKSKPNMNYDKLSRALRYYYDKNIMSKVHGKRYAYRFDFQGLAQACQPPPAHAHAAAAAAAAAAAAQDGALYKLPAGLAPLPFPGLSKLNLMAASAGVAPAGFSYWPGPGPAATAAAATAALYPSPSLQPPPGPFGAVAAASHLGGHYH
# Summary of the method: as §1
# [5] = molecular target: T4, SPIC (Homo sapiens, UniProt Q8N5J4 1-248)
# T4 sequence: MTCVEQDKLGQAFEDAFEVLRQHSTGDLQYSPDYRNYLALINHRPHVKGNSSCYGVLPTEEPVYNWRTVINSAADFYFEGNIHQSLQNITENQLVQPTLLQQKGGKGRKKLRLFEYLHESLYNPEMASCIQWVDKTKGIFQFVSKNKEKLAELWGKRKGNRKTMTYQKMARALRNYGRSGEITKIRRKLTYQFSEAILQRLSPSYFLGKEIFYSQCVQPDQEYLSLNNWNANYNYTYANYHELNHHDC
# Summary of the method: as §1
# [6] = molecular target: ELF4 (Homo sapiens, UniProt Q99607 1-663)
# Chain of ELF4 (Q99607 whole entry): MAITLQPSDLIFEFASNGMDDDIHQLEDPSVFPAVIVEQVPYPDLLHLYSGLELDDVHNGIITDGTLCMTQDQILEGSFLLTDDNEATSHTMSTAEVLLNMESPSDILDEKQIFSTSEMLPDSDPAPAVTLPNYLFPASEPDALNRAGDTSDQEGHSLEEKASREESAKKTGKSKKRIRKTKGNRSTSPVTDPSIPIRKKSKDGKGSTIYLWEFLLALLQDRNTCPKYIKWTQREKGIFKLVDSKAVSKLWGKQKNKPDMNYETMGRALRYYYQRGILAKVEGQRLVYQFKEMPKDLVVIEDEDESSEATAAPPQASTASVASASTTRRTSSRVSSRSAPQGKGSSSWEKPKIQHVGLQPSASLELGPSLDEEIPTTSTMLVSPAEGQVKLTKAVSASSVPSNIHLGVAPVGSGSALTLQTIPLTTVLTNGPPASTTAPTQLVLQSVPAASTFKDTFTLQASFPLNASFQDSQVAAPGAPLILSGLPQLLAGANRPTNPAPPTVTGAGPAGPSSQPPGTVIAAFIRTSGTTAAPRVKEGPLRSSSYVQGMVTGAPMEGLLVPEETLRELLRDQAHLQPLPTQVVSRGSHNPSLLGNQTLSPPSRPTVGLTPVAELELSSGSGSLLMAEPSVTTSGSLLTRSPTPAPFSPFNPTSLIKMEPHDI
# Summary of the method: as §1
# [7] = molecular target: T5, ELK4 (Homo sapiens, UniProt P28324-2 1-405)
# T5 sequence: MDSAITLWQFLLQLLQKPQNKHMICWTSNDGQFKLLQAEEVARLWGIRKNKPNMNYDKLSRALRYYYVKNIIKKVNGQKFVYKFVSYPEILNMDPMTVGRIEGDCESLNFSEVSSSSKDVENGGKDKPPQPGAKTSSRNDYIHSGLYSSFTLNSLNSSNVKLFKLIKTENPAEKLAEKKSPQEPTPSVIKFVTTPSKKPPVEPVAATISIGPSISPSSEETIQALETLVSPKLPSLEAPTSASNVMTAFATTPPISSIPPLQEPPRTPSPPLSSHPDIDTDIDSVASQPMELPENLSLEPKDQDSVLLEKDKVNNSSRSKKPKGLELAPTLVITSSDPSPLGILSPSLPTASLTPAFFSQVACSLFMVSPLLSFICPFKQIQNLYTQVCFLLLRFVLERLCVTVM
# Summary of the method: as §1
# [8] = molecular target: ETV1 (Homo sapiens, UniProt P50549 1-477)
# Chain of ETV1 (P50549 whole entry): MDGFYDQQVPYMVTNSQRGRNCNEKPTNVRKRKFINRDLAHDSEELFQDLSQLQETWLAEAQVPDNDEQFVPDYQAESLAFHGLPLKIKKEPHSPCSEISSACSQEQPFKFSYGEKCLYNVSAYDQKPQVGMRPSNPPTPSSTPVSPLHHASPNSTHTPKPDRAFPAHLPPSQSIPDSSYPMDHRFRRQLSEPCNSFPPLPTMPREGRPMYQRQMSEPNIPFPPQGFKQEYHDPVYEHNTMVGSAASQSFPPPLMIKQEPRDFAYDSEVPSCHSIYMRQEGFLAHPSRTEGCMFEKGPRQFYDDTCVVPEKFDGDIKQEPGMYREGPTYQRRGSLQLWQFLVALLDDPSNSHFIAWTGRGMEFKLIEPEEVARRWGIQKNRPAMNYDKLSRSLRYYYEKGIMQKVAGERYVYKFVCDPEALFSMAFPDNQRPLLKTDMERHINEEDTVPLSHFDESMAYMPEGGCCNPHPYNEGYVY
# Summary of the method: as §1
# [9] = molecular target: T6, ETV3L (Homo sapiens, UniProt Q6ZN32 1-361)
# T6 sequence: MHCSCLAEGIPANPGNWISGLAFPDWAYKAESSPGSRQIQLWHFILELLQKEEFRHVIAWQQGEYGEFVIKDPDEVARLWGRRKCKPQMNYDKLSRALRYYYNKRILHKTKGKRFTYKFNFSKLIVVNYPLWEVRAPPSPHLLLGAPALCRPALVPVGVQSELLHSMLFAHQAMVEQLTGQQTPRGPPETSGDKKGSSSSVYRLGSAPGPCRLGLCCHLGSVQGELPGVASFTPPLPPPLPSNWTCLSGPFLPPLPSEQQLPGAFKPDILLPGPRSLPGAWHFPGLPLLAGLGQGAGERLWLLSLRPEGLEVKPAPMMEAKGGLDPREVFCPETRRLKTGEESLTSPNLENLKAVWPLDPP
# Summary of the method: as §1
# [10] = molecular target: T7, SPDEF (Homo sapiens, UniProt O95238 1-335)
# T7 sequence: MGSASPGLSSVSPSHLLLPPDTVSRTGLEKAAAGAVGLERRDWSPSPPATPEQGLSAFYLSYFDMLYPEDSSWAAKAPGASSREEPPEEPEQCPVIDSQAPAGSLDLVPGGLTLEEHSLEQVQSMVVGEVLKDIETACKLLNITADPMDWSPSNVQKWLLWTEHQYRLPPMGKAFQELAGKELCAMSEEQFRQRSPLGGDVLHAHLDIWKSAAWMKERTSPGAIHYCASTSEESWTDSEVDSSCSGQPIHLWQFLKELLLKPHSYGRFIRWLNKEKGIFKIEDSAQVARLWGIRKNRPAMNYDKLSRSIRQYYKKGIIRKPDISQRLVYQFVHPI
# Summary of the method: as §1
# [11] = molecular target: T8, ELF5 (Homo sapiens, UniProt Q9UKW6-2 1-255)
# T8 sequence: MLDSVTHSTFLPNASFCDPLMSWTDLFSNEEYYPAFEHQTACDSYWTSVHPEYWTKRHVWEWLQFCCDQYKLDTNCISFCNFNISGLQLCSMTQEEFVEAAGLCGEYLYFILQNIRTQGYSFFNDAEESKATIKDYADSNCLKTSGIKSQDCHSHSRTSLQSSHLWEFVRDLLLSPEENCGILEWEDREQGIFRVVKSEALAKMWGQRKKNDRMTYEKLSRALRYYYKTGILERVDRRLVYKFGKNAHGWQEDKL
# Summary of the method: as §1
# [12] = molecular target: T9, ETV3 (Homo sapiens, UniProt P41162-2 1-143)
# T9 sequence: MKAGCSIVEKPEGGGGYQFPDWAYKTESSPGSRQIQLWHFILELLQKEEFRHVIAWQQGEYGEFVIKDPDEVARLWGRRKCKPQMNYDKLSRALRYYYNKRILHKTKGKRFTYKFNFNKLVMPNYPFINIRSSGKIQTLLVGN
# Summary of the method: as §1
# [13] = molecular target: ETV6 (Homo sapiens, UniProt P41212 1-452)
# Chain of ETV6 (P41212 whole entry): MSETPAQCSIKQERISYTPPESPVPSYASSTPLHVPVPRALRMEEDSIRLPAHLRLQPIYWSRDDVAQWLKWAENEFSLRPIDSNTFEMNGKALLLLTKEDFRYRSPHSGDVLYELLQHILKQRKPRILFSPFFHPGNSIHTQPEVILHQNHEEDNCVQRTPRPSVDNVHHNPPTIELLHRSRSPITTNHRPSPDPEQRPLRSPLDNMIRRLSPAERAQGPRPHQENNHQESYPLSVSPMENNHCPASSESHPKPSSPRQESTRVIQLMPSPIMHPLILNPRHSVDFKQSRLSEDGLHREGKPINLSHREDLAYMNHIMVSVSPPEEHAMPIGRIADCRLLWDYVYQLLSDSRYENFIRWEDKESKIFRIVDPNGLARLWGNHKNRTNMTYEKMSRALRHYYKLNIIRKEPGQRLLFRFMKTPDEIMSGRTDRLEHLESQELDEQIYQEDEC
# Summary of the method: as §1
# [14] = molecular target: SPI1 (Homo sapiens, UniProt P17947 1-270)
# Summary of the method: as §1
# [15] = molecular target: T10, ELF3 (Homo sapiens, UniProt P78545 1-371)
# T10 sequence: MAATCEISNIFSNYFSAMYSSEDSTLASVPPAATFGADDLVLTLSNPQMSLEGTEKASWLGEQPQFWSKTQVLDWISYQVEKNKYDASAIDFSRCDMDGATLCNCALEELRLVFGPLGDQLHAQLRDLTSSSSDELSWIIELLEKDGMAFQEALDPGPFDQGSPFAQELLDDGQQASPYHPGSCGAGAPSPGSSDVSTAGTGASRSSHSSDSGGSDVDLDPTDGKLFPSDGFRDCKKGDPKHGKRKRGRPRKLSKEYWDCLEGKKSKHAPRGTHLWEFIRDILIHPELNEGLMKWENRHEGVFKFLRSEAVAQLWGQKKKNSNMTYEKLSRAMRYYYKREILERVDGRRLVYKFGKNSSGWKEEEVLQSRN
# Summary of the method: as §1
# [16] = molecular target: T11, ETV7 (Homo sapiens, UniProt Q9Y603 1-341)
# T11 sequence: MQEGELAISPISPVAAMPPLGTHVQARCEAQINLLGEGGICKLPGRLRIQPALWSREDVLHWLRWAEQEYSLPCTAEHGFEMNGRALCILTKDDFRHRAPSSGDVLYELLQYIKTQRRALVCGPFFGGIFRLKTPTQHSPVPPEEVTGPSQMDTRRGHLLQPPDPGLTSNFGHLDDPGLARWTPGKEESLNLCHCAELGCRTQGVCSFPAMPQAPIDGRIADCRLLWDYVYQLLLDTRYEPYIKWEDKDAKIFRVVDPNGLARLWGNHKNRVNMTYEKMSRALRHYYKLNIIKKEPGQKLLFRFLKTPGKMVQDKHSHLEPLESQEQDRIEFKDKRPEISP
# Summary of the method: as §1
sequence,measurement,setting,value
CGCCAC,binding signal,[1],"1.04 fold enrichment (6-mer frequency, TF over GST control)"
same,binding signal,[2],"1.08 fold enrichment (6-mer frequency, TF over GST control)"
same,binding signal,[3],"1.04 fold enrichment (6-mer frequency, TF over GST control)"
same,binding signal,[4],"1.11 fold enrichment (6-mer frequency, TF over GST control)"
same,binding signal,[5],"1.02 fold enrichment (6-mer frequency, TF over GST control)"
same,binding signal,[6],"1.03 fold enrichment (6-mer frequency, TF over GST control)"
same,binding signal,[7],"1.07 fold enrichment (6-mer frequency, TF over GST control)"
same,binding signal,[8],"1.06 fold enrichment (6-mer frequency, TF over GST control)"
same,binding signal,[9],"1.03 fold enrichment (6-mer frequency, TF over GST control)"
same,binding signal,[10],"1.05 fold enrichment (6-mer frequency, TF over GST control)"
same,binding signal,[11],"1.05 fold enrichment (6-mer frequency, TF over GST control)"
same,binding signal,[12],"1.02 fold enrichment (6-mer frequency, TF over GST control)"
GCGCCG,binding signal,[1],"1.03 fold enrichment (6-mer frequency, TF over GST control)"
same,binding signal,[3],"1.02 fold enrichment (6-mer frequency, TF over GST control)"
same,binding signal,[4],"1.05 fold enrichment (6-mer frequency, TF over GST control)"
same,binding signal,[5],"1.1 fold enrichment (6-mer frequency, TF over GST control)"
same,binding signal,[6],"1.03 fold enrichment (6-mer frequency, TF over GST control)"
same,binding signal,[7],"1.03 fold enrichment (6-mer frequency, TF over GST control)"
same,binding signal,[13],"1.05 fold enrichment (6-mer frequency, TF over GST control)"
GATAGT,binding signal,[5],"1.01 fold enrichment (6-mer frequency, TF over GST control)"
AACGCG,binding signal,[1],"1.04 fold enrichment (6-mer frequency, TF over GST control)"
same,binding signal,[2],"1.05 fold enrichment (6-mer frequency, TF over GST control)"
same,binding signal,[14],"1.05 fold enrichment (6-mer frequency, TF over GST control)"
same,binding signal,[5],"1.1 fold enrichment (6-mer frequency, TF over GST control)"
same,binding signal,[6],"1.01 fold enrichment (6-mer frequency, TF over GST control)"
same,binding signal,[15],"1.02 fold enrichment (6-mer frequency, TF over GST control)"
same,binding signal,[8],"1.04 fold enrichment (6-mer frequency, TF over GST control)"
same,binding signal,[16],"1.02 fold enrichment (6-mer frequency, TF over GST control)"
same,binding signal,[11],"1.03 fold enrichment (6-mer frequency, TF over GST control)"
same,binding signal,[12],"1.1 fold enrichment (6-mer frequency, TF over GST control)"
same,binding signal,[13],"1.01 fold enrichment (6-mer frequency, TF over GST control)"
